PubChem BioAssay (NCATS)
Values joined by “and” are separate entries in the source; they are usually repeats but may differ in a detail not shown here. Equal values may be shown once. Results filed as inconclusive are left out. For some of these results: Measured potencies and affinities stand elsewhere. Active and inactive are the calls of the source. Unless noted, the rule behind the calls is not given here.

Assays:
[1] = Ebola virus entry assay, green fluorescence channel
[2] = Ebola virus entry assay, blue channel fluorescence
[3] = qHTS for Activators of Parkin Expression: LOPAC Validation Assay (FLuc Reporter) (AID 720573; active = well fitted curve in the direction sought with a large enough effect; an effect the other way counts as inactive or inconclusive); details: Cell line, PRKN promoter firefly luciferase reporter, vehicle wells = 0, positive control = 100%; series mostly up to 46.1 µM
Summary of the method: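 Cells seeded, 24 h; compounds pinned, 7-pt dose response; 24 h at 37 C/5% CO2; volume reduced; FLuc reagent 10 min RT; luminescence read. Normalization: DMSO = 0, positive control = 100%.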

[4] = qHTS assay for small molecule agonists of the antioxidant response element (ARE) signaling pathway measured by Nrf2-dependant transcriptional activity (AID 720636; active = well fitted curve in the direction sought with a large enough effect in the repeat runs; an effect the other way counts as inactive or inconclusive;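 note: HepG2 cells with an ARE-driven luciferase reporter; % of control where 0% means no effect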); details: ARE-luc HepG2, Nrf2 luciferase reporter, 16 h; series mostly up to 92.4 µM
Summary of the method: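 Reporter gene assay, HepG2 ARE-luc: 16 hr compound, 37 C, 5% CO2; read-out luciferase luminescence.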

[5] = qHTS assay for small molecule antagonists of the retinoid-related orphan receptor gamma (ROR-gamma) signaling pathway - cell viability counter screen (AID 720652; active = well fitted curve in the direction sought with a large enough effect in the repeat runs; an effect the other way counts as inactive or inconclusive;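 note: compound exposure lasted 16 hr before ATP read; % is set by controls: 0 for no effect and ±100 for the full control effect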); details: RORgamma reporter cell line viability counter screen; series mostly up to 92.2 µM
Summary of the method: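 Luminescence from CellTiter-Glo after 30 min at room temperature reported cellular ATP as the cytotoxicity measure. Cells were the CHO reporter line with doxycycline-induced ROR-gamma expression, exposed to compound for 16 hr at 37 C.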

[6] = qHTS assay for small molecule agonists of the antioxidant response element (ARE) signaling pathway measured by Nrf2-dependant transcriptional activity - cell viability counter screen (AID 720653; active = well fitted curve in the direction sought with a large enough effect in the repeat runs; an effect the other way counts as inactive or inconclusive; note: % is set by controls: 0 for no effect and ±100 for the full control effect); details: ARE-bla HepG2 viability, CellTiter-Glo ATP luminescence, 16 h; stronger effect = lower value
Summary of the method: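 ARE-bla HepG2 cells treated with compounds for 16 h at 37C; this counter screen measures viability as intracellular ATP by CellTiter-Glo luminescence after 30 min at room temperature.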

[7] = target: T1, Hexokinase-4 (Homo sapiens) + Glucokinase regulatory protein (Homo sapiens) (UniProt P35557+Q14397); test: qHTS assay for inhibitors of recombinant human GCK-GKRP interaction: Diaphorase-coupled assay (AID 743205; active = well fitted curve in the direction sought with a large enough effect; an effect the other way counts as inactive or inconclusive); details: G6PDH/diaphorase resorufin fluorescence; series mostly up to 57.5 µM
Summary of the method: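 25 mM Hepes pH 7.6, 5 mM glucose, 0.4 mM ATP, 4 U/ml G6PDH; 10 nM each GST-GCK/FLAG-GKRP. Kinetic fluorescence read, 1/min × 30 min. Normalized: DMSO ± enzyme = max/min.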

[8] = target: T1, Hexokinase-4 (Homo sapiens) + Glucokinase regulatory protein (Homo sapiens); test: qHTS assay for inhibitors of recombinant human GCK-GKRP interaction: ADP-Glo assay (AID 743206; active = well fitted curve in the direction sought with a large enough effect; an effect the other way counts as inactive or inconclusive;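 note: plate controls were DMSO plus enzyme for no effect and no enzyme for full effect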); details: ADP-Glo luminescence, 60 min, 0% = vehicle-only wells with enzyme present; series mostly up to 76.9 µM
Summary of the method: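 GST-GCK and FLAG-GKRP (15 nM each in the dispensed mix, with 2 uM S6P) react with 0.4 mM ATP and 5 mM glucose (final) in Hepes pH 7.6 for 60 min at room temperature. ADP is measured by ADP-Glo luminescence.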

[9] = qHTS Assay for Identifying Gametocytocidal Compounds (AID 743244; active = well fitted curve in the direction sought with a large enough effect; an effect the other way counts as inactive or inconclusive;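 note: % is set by controls: 0 for no effect and ±100 for the full control effect; actives lower the fluorescent signal which means gametocytes are killed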); details: P. falciparum 3D7 stage III-V gametocytes, alamarBlue, 72 h; max response: stronger effect = lower value
Summary of the method: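 P. falciparum 3D7 stage III–V gametocytes (20,000 cells/well) were exposed to compounds for 72 h at 37 °C, 5% CO2. AlamarBlue was then added for 24 h; decreased resorufin fluorescence (Ex 525/Em 598 nm) indicated loss of viability.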

[10] = qHTS assay for cell viability of HEK293 cells (AID 743288; active = well fitted curve in the direction sought with a large enough effect; an effect the other way counts as inactive or inconclusive; note: % is set by controls: 0 for no effect and ±100 for the full control effect; nearly all actives have a fitted effect of over 50% in size); details: ATP luminescence (CellTiter-Glo), 18 h, stronger effect = lower value
Summary of the method: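 HEK293 parental, 2,000 cells/well; ≥5 h pre-incubation 37 C; pintool compound addition; 18 h, 37 C; CellTiter-Glo 30 min RT; luminescence read.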

[11] = qHTS profiling of the MIPE4 collection as inhibitors of Plasmodium falciparum (3D7) proliferation (AID 743344);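 note: scaled between DMSO vehicle wells and 0.29 µM artemisinin as full inhibition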; details: P. falciparum 3D7 in erythrocytes, SYBR Green DNA fluorescence, 72 h; at 28.5 µM (top of the series) unless noted
Summary of the method: (§1)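 Erythrocytes infected with P. falciparum (0.3% parasitemia, 2.5% hematocrit) incubated with compounds 72 h at 37 C, 5% CO2. Lysis with saponin/Triton buffer containing SYBR Green I, overnight at room temperature in the dark; DNA fluorescence (485/535 nm) normalised to 0.29 uM artemisinin and DMSO.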

[12] = qHTS profiling of the MIPE4 collection as inhibitors of Plasmodium falciparum (DD2) proliferation (AID 743345); details: P. falciparum Dd2 in erythrocytes, SYBR Green DNA, 72 h; at 28.5 µM (top of the series) unless noted
Summary of the method: as §1

[13] = qHTS profiling of the MIPE4 collection as inhibitors of Plasmodium falciparum (DD2) proliferation (Rep 2) (AID 743346); details: P. falciparum Dd2 in erythrocytes, SYBR Green DNA, 72 h; at 28.5 µM (top of the series) unless noted
Summary of the method: as §1

[14] = qHTS profiling of the MIPE4 collection as inhibitors of Plasmodium falciparum (HB3) proliferation (AID 743347);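 note: plate controls were DMSO vehicle wells for no effect and artemisinin wells for full effect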; details: P. falciparum HB3 in erythrocytes, SYBR Green DNA, 72 h; at 28.5 µM (top of the series) unless noted
Summary of the method: as §1
Throughout, for efficacy: 0% is about no effect.

T1 sequence (P35557 whole entry, looked up): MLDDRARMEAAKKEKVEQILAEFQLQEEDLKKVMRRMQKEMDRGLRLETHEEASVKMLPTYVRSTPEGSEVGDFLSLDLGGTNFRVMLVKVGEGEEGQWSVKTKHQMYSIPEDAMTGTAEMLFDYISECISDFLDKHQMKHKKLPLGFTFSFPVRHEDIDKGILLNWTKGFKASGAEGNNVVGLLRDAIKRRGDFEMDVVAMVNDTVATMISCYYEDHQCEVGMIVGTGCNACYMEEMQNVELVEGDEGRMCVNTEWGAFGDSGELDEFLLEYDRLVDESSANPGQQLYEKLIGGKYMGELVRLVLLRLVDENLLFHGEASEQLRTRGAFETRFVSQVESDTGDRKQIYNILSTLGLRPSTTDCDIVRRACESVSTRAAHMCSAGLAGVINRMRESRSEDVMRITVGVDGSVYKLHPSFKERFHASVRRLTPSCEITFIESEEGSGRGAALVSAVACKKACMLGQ
T1 sequence (Q14397 whole entry, looked up): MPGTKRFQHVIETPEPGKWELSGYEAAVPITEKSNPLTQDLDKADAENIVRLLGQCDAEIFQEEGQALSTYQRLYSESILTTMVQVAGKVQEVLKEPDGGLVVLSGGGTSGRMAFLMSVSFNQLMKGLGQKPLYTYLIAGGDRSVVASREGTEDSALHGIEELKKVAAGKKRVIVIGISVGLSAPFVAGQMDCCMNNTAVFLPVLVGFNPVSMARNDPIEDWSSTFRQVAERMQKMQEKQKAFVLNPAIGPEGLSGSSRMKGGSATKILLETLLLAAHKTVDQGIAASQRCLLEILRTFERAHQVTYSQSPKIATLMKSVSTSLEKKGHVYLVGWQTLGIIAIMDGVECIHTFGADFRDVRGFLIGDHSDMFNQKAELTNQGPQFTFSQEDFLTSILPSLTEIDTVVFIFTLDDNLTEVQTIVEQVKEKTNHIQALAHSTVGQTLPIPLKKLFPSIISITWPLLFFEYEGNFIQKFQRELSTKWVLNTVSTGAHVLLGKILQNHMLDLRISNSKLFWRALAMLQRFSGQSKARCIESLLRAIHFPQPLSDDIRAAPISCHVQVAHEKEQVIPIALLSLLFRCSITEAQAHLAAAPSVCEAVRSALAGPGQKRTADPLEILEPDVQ

## Oc1ccc(OCc2ccccc2)cc1
[1]
  efficacy: 14.9% (inactive)
[2]
  outcome: inactive

## Cc1cc(CC(=O)O)c(C)n1-c1ccc(Cl)cc1
[1]
  efficacy: 41.9% (inactive)
[2]
  outcome: inactive

## CCCCCC=CCC=CCCCCCCCC(=O)OCC
[1]
  efficacy: 15.2% (inactive)
[2]
  outcome: inactive

## CC(=O)Nc1ccc(OC(=O)c2ccccc2OC(C)=O)cc1
[1]
  efficacy: -28.5% (inactive)
[2]
  outcome: inactive

## Cc1cccc(C(=O)O)c1O
[1]
  efficacy: 15.1% (inactive)
[2]
  outcome: inactive

## Cc1cccc(C)c1NC(=O)CN(CC(=O)O)CC(=O)O
[1]
  efficacy: -22.8% (inactive)
[2]
  outcome: inactive

## Nc1cc(=O)[nH]c(N)n1
[1]
  efficacy: -17.6% (inactive)
[2]
  outcome: inactive

## Cc1nc2c([nH]1)c(=O)n(C)c(=O)n2Cc1ccco1
[1]
  efficacy: 40.2% (inactive)
[2]
  outcome: inactive

## CC(C)=CCC/C(C)=C/CC/C(C)=C/CCC(=O)OC/C=C(\C)CCC=C(C)C
[1]
  efficacy: 10.8% (inactive)
[2]
  outcome: inactive

## Nc1nc(N)c(-c2ccccc2)s1
[1]
  efficacy: 13% (inactive)
[2]
  outcome: inactive

## CC1(C)Oc2ccc(C#N)cc2[C@@H](N2CCCC2=O)[C@@H]1O
[1]
  efficacy: -10.5% (inactive)
[2]
  outcome: inactive

## CC(C)NCC(O)c1cc(O)cc(O)c1 (stereo unspecified)
[1]
  efficacy: 56.8% (inactive)
[2]
  outcome: inactive

## CCCCCCNC(=O)n1cc(F)c(=O)[nH]c1=O
[1]
  efficacy: -33.6% (inactive)
[2]
  outcome: inactive

## O=S(=O)(O)c1ccc(O)cc1
[1]
  efficacy: 20.2% (inactive)
[2]
  outcome: inactive

## Cc1onc(-c2c(Cl)cccc2Cl)c1C(=O)Cl
[1]
  efficacy: -15.7% (inactive)
[2]
  outcome: inactive

## CCOC(N)=O
[1]
  efficacy: -34.6% (inactive)
[2]
  outcome: inactive

## CC[C@H](C)[C@H](N)C(=O)O
[1]
  efficacy: -38.6% (inactive)
[2]
  outcome: inactive

## CCN1CCC[C@H]1CNC(=O)c1c(O)c(Cl)cc(Cl)c1OC
[1]
  efficacy: -17.7% (inactive)
[2]
  outcome: inactive

## C[C@]12Cc3cn[nH]c3C[C@@H]1CC[C@@H]1[C@@H]2CC[C@@]2(C)[C@H]1CC[C@]2(C)O
[1]
  efficacy: 8.25% (inactive)
[2]
  outcome: inactive

## CCCCCCCC(=O)OCC(COC(=O)CCCCCCC)OC(=O)CCCCCCC
[1]
  efficacy: 8.07% (inactive)
[2]
  outcome: inactive

## Cc1cc(O)c2ccccc2c1O
[1]
  efficacy: 13.4% (inactive)
[2]
  outcome: inactive

## CC(C(=O)O)c1ccc(/C=C2\CCCCC2=O)cc1 (stereo unspecified)
[1]
  efficacy: 13.8% (inactive)
[2]
  outcome: inactive

## CC(=O)OC[C@H]1O[C@@H](OC(C)=O)[C@H](OC(C)=O)[C@@H]1OC(C)=O
[1]
  efficacy: 18.7% (inactive)
[2]
  outcome: inactive

## CC(N=C(NC#N)Nc1ccncc1)C(C)(C)C (stereo unspecified)
[1]
  efficacy: -23.2% (inactive)
[2]
  outcome: inactive

## O=C(O)CCCCCCCC(=O)O
[1]
  efficacy: 17.2% (inactive)
[2]
  outcome: inactive

## COc1ccc(-c2ccc3cc(C(=O)O)ccc3c2)cc1C12CC3CC(CC(C3)C1)C2
[1]
  efficacy: 13% (inactive)
[2]
  outcome: inactive

## Cc1onc(-c2ccccc2)c1C(=O)Cl
[1]
  efficacy: 6.34% (inactive)
[2]
  outcome: inactive

## CC(=O)Nc1ccc(OCC(O)CNC(C)C)cc1 (stereo unspecified)
[1]
  efficacy: -28.6% (inactive)
[2]
  outcome: inactive

## COc1ccc(S(=O)(=O)Nc2nnc(CC(C)C)s2)cc1
[1]
  efficacy: -19% (inactive)
[2]
  outcome: inactive

## Cc1ccc(O)c2ncccc12
[1]
  efficacy: 17.9% (inactive)
[2]
  outcome: inactive

## CC(=O)Nc1c(I)cc(I)c(C(=O)O)c1I
[1]
  efficacy: -9.82% (inactive)
[2]
  outcome: inactive

## CC(C)c1cccc(C(C)C)c1O
[3]
  outcome: inactive
[4]
  outcome: inactive
[5]
  outcome: inactive
[6]
  max response: -3.43% (inactive)
[7]
  outcome: inactive
[8]
  outcome: inactive
[9]
  max response: -8.91% (inactive) and 15.4% (inactive)
[10]
  max response: -1.26% (inactive)
[11]
  parasite growth, % of DMSO control: 89.1%
[12]
  parasite growth remaining, % of DMSO control (lower = more inhibition): 102%
[13]
  parasite growth, % of control (lower = inhibition): 85.1%
[14]
  growth, % of control: 103%
[1]
  efficacy: -18.5% (inactive)
[2]
  outcome: inactive
